Assay results published in PubChem BioAssay (NCI).
This is part of a sample that, as a whole, favours compounds with a hit. Of some 83,000 tested, about 20% had one in any assay.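 48-hour exposure, single concentration, 96-well plates; percent growth endpoint where 0 means no net growth. Active: below 10.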 Active and inactive are the calls of the source.

Each compound was assayed on U251 CNS (assay: NCI-60 one-dose screen, 48 h (100 = growth as untreated, 0 = no growth, -100 = all killed)). Conditions: 10 µM unless noted.

Structure (SMILES) | growth
ClCCN(CCCl)Cc1ccc(Nc2ccnc3cc(Cl)ccc23)cc1 | 22.4% (inactive)
N#CCCNc1ccccc1 | 103% (inactive)
C[C@]12CCc3sc(NCCc4ccccc4)nc3C1=CC[C@@H]1[C@@H]2CC[C@]2(C)C(=O)CC[C@@H]12 | 60.1% (inactive)
Cc1cnc(/C=C/C(=O)O)cc1-c1cc2c(cc1C)C(C)(C)CCC2(C)C | 70.9% (inactive)
C[C@@H]1CCC2[C@@H](C)[C@H](OC(=O)CCC(=O)NCCNC(=O)Cc3cc(=O)oc4cc(N(C)C)ccc34)O[C@@H]3O[C@]4(C)CC[C@@H]1C23OO4 (stereo not given in full) | 34.4% (inactive)
CCN(CCO)C(Cc1ccccc1)c1ccccc1 (stereo not given) | 115% (inactive)
CC1=C2[C@@H](CC1)[C@]1(C)O[C@@](C(C)C)(C[C@H]1O)[C@H]2OC(=O)C1CC1c1ccccc1 (stereo not given in full) | 84.3% (inactive)
COC(=O)[C@@H](C)C[C@H](Cc1ccccc1)NC(=O)c1nc([C@@H](C[C@H](C(C)C)N(C)C(=O)[C@@H](NC(=O)[C@H]2C[C@H](O)CCN2C)C(C)C)OC(C)=O)sc1C(C)C | 7.85% (active)
COc1cc(C=Nc2cc(Cl)cc(Cl)c2)ccc1N(CCCl)CCCl | 86.9% (inactive)
COC(=O)[C@@H](C)C[C@H](Cc1ccccc1)NC(=O)c1csc([C@@H](C[C@H](C(C)C)N(C)C(=O)[C@@H](NC(=O)[C@H]2CCCN2C)C2CC2)OC(C)=O)n1 | 8.67% (active)
NC(=S)c1cn(C2OC(CO)C(O)C2O)c2ncnc(N)c12 (stereo not given) | -7.25% (active)
O=C(N/N=C/c1ccc(N(CCCl)CCCl)cc1)c1cccc2ccccc12 | 60.9% (inactive)
Oc1ccc2c3c1OC1[C@@H](O)CC[C@@]4(O)[C@@H](C2)N(CC2CCC2)CC[C@]314 (stereo not given in full) | 96.8% (inactive)
CCOC(=O)[C@@H](C)C[C@H](Cc1ccccc1)NC(=O)c1csc([C@@H](C[C@H](C(C)C)N(C)C(=O)[C@@H](NC(=O)[C@H]2C[C@H](O)CCN2C)C(C)C)OC(C)=O)n1 | 10.1% (inactive)
COC(=O)C12CC(NC(=O)c3csc([C@@H](C[C@H](C(C)C)N(C)C(=O)[C@@H](NC(=O)[C@H]4CCCCN4C)C(C)C)OC(C)=O)n3)(C1)C2 | 20.7% (inactive)
COC(=O)[C@@H](C)C[C@H](Cc1ccccc1)NC(=O)c1csc([C@@H](C[C@H](C(C)C)N(C)C(=O)[C@H](C)NC(=O)[C@H]2CCCCN2C)OC(C)=O)n1 | 10.8% (inactive)
O=C(CCCCCNC1=CC(=O)c2ccccc2C1=O)NCCC[Te]c1ccccc1 | -8.56% (active)
CC(=O)O[C@H](C[C@H](C(C)C)N(C)C(=O)[C@@H](NC(=O)[C@H]1CCCCN1C)C(C)(C)C)c1nc(C(=O)N[C@@H](Cc2ccccc2)C[C@H](C)C(=O)O)cs1 | 11.1% (inactive)
COc1ccc(/C=C\c2cc(OC)c(OC)c(OC)c2)cc1OCC(=O)Nc1nc2ccc(F)cc2s1 | 21.2% (inactive)
COc1ccc(C(=O)c2cc(OC)c(OC)c(OC)c2)cc1OC(C)=O | 6.47% (active)
C[C@]12C[C@@H](CO)[C@H](O)C[C@@H]1CC[C@@H]1[C@@H]2CC[C@]2(C)[C@@H](O)CC[C@@H]12 | 96.1% (inactive)
N#CC1(C#N)C(c2ccc(N(CCCl)CCCl)cc2)OC23CCCCC2C1(C#N)C(=N)O3 (stereo not given) | 75.8% (inactive)
O=[N+]([O-])c1ccc([Se]C2CCCCC2Cl)c([N+](=O)[O-])c1 (stereo not given) | 20.4% (inactive)
COc1ccc(-n2c(C)nc3cc(OC)c(OC)cc3c2=O)cc1OC | 94.4% (inactive)
O=[As](O)(O)c1ccccc1[As](=O)(O)O | 93.6% (inactive)
COC(=O)[C@@H](C)C[C@H](Cc1ccccc1)NC(=O)c1csc([C@@H](C[C@H](C(C)C)N(C)C(=O)C2(NC(=O)[C@H]3CCCCN3C)CC2)OC(C)=O)n1 | 4.91% (active)
CN1C(=O)C23CC4(C56CC78SSC(CO)(C(=O)N7C5Nc5ccccc56)N(C)C8=O)c5ccccc5NC4N2C(=O)C1(CO)SS3 (stereo not given) | -100% (active)
CCNc1nc(Cl)nc(NCC)n1 | 104% (inactive)
COc1ccc(C2=CC(c3ccc(OC)c(OC)c3)c3c(c4ccccc4oc3=O)O2)cc1OC (stereo not given) | 24.2% (inactive)
COC(=O)[C@H](Cc1ccccc1)NNC(=O)c1csc([C@@H](C[C@H](C(C)C)N(C)C(=O)[C@@H](NC(=O)[C@H]2CCCCN2C)C2CC2)OC(C)=O)n1 | 4.68% (active)
